# G9a inh – G9a (human) methyltransferase inhibition | Q96KQ7 | G9a H3K9 monomethylation, AlphaScreen, 2 h | Potency, µM (top dose mostly 102 µM), without a hit: at the top dose activity, negative = inhibition, usual class: inhibitors | actives 8.8% (n = 350,000); also: % is scaled to controls: 0 for no effect and ±100 for the full control effect; nearly all actives have a fitted effect of over 75% in size
#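 Methyltransferase reactions run at room temperature for 2 h (20 nM enzyme, 500 nM biotin-H3K9 peptide, 20 uM SAM) after a 15 min compound preincubation; product detected by AlphaScreen beads and anti-H3K9me1 antibody.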
# L3MBTL1 block – inhibitors of human L3MBTL1. Potency, µM (highest dose often 57.1 µM), without a hit: at the top dose activity, negative = inhibition, usual class: inhibitors. AID 485360. AlphaScreen L3MBTL1–H3K9me1 peptide binding. actives 0.66% (n = 230,000). Q9Y468; also: % is scaled to controls: 0 for no effect and ±100 for the full control effect; nearly all actives have a fitted effect of over 60% in size
#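 AlphaScreen assay: L3MBTL1 (50 nM final) was preincubated 30 min at room temperature with biotinylated H3(1-15)K9me1 peptide (75 nM final), then 30 min with library compounds; streptavidin donor and nickel chelate acceptor beads (10 ug/mL final) added, 30 min dark.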
# HP1b chromo inh – HP1-beta chromodomain-methylated histone interaction inhibition. actives 0.56% (n = 390,000). Potency, µM (highest dose often 114 µM), inactives show at the highest dose activity change, negative = inhibition, actives largely listed as inhibitors. AlphaScreen HP1-beta / biotin-H3K9me3 peptide binding; also: nearly all actives have a fitted effect of over 70% in size
#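 HP1-beta protein (50 nM final) preincubated 30 min at room temperature with biotinylated H3(1-18)K9me3 peptide (50 nM) in PBS pH 7.4, 0.01% Tween-20, then compound added for 30 min. AlphaScreen streptavidin donor/nickel chelate acceptor beads (10 ug/mL final), 30 min dark, luminescence read.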
# JMJD2A Tudor – inhibitors of human JMJD2A Tudor domain | AlphaScreen JMJD2A-Tudor / H3K4me3 peptide binding | Potency, µM (highest dose often 114 µM), for the others: at the top dose activity change, negative = inhibition, actives largely listed as inhibitors | actives 4.4% (n = 390,000); also: % is scaled to controls: 0 for no effect and ±100 for the full control effect; nearly all actives have a fitted effect of over 50% in size
# BAZ2B block – BAZ2B (human) inhibition. AID 504333. Q9UIF8. AlphaScreen BAZ2B-H3K14Ac peptide displacement. actives 4.4% (n = 360,000). Potency, µM (highest dose often 114 µM), for the others: top-dose activity change, negative = inhibition, hits mostly inhibitors; also: % is scaled to controls: 0 for no effect and ±100 for the full control effect; nearly all actives have a fitted effect of over 60% in size
# Target sequence (Q9UIF8 whole entry, looked up): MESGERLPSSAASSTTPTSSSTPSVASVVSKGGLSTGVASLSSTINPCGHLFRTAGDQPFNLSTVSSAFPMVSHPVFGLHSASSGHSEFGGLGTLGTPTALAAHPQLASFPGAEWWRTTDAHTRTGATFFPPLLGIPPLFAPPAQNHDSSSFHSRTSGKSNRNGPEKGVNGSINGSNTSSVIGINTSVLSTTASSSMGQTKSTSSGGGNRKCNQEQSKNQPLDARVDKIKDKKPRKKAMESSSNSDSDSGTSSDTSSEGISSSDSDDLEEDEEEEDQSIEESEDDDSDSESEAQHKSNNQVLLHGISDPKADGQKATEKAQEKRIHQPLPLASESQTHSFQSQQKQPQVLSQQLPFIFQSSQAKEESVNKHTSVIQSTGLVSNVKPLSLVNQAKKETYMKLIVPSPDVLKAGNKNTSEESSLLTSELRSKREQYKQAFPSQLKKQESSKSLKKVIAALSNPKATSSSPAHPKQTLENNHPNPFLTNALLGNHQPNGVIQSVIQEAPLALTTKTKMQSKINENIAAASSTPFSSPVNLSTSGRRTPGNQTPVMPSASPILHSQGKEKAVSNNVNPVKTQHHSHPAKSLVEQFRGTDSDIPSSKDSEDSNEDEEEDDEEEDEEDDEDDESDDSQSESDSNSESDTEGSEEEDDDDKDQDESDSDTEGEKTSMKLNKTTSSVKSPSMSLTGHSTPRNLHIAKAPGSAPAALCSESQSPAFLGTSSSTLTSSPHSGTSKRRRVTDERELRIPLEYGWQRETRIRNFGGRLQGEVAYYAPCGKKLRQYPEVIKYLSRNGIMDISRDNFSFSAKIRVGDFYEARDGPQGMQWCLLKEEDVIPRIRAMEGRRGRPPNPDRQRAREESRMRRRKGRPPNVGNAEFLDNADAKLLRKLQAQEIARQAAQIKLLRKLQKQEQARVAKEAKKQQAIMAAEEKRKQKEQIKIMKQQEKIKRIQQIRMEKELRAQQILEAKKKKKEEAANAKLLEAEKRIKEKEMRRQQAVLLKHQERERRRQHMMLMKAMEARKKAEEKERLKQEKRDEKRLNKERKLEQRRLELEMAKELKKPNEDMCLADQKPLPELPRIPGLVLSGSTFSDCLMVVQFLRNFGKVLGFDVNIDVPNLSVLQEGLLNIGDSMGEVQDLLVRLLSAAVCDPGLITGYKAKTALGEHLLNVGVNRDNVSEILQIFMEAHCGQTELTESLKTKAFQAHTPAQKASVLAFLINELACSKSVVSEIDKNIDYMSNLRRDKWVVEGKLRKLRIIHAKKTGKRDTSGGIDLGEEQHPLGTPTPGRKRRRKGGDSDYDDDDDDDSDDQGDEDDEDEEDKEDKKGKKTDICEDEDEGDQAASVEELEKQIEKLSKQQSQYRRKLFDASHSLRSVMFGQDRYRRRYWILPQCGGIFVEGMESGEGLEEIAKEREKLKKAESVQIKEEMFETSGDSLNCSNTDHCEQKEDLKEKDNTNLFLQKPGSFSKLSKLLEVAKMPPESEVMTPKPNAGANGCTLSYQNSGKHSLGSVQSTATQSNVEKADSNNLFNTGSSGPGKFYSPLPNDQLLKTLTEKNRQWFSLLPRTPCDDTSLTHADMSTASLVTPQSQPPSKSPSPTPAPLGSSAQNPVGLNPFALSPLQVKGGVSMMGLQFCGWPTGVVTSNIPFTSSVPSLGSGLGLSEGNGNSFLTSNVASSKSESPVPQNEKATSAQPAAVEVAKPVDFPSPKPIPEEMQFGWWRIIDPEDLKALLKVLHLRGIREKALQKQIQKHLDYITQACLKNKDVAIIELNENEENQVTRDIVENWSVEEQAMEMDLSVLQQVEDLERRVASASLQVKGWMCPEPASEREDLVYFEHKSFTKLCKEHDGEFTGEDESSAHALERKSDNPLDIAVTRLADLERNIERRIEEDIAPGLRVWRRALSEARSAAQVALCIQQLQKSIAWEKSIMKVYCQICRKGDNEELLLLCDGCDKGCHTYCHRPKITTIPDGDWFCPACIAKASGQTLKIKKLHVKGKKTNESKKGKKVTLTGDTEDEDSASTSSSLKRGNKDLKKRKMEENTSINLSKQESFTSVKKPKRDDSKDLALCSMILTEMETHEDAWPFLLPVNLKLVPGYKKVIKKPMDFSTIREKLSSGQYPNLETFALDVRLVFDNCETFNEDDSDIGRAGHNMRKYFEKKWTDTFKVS
#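 AlphaScreen luminescence quantifies BAZ2B engagement of H3K14Ac peptide; the protein and biotinylated peptide are both at 50 nM final, buffer PBS pH 7.4 with 0.01% Tween-20, all steps at room temperature.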
# The depositor's hits bear a star; ? = inconclusive; . = not tested or not shown; [ ] = remark or other dose. Rows were chosen to be rich in hits. Some 11% of all compounds tested hit in one or more screens of this group. Calls follow the shape of the dose curve; as a rule, active = well fitted inhibition curve with a large enough effect; inconclusive = small, poorly fitted or top-dose-only effect; inactive = no such curve, though single readings can be large or run the other way. Potency is read from the fitted curve at half-maximal effect.
SMILES,G9a inh,L3MBTL1 block,HP1b chromo inh,JMJD2A Tudor,BAZ2B block
O=c1c2sccc2[nH]c(=S)n1Cc1ccccc1,10µM*,-2.5%,27.2%,-23.2%,9.7%
Cc1cc(NS(=O)(=O)c2ccc(NC(=O)COc3ccc(Br)cc3C)cc2)no1,-11.2%[59 µM],.,10.6%,-17.0%,-6.9%
CCN(CC)CCN(CC(=O)N(C1CCCCC1)C1CCCCC1)C(=O)c1ccco1,44.7µM*,.,?,1.58µM*,50.1µM*
O=[N+]([O-])c1ccc(O)c(C=Nc2cccc3ccccc23)c1,50.1µM*,2.7%,-11.2%,-20.5%,-10.8%
COc1cc(CNc2ncnc3ccc(-c4c(C)noc4C)cc23)cc(OC)c1OC,.,.,.,-5.5%,.
COc1ccc(C(c2nnnn2C2CCCC2)N2CCN(C3CCCC3)CC2)cc1OC (stereo unspecified),?,6.5%,15.2%,56.2µM*,-33.7%
Cc1cccc(N2CCN(C(=O)CCc3c(C)nc4c(c3C)c(=O)n(C)c(=O)n4C)CC2)c1C,-22.0%[59 µM],.,13.4%,-9.8%,-6.1%
COc1ccc(/C(C)=N/N=C2/NC(=O)CC(C(=O)O)S2)cc1 (stereo unspecified),11.7%[59 µM],3.7%,8.3%,44.7µM*,-2.6%
Cn1ccc2cc(S(=O)(=O)N3CCCC(C(=O)NCc4ccccc4)C3)ccc21 (stereo unspecified),9.3%[59 µM],.,18.4%[57 µM],-13.1%,-0.4%
CCOC(=O)COc1nc(-c2ccco2)cc(-c2ccco2)c1C#N,-30.4%[59 µM],-5.6%,21.7%,35.6%,-22.4%
COC(=O)c1ccc(CC(=O)c2nc3ccccc3s2)cc1,10.8%[59 µM],6.3%,-4.6%,?,-3.5%
Cc1cc(S(=O)(=O)N(Cc2ccccc2)Cc2ccc(N(C)C)cc2)ccc1-n1cnnn1,8.91µM*,10.3%[11.4 µM],-23.2%,39.8µM*,-33.4%
Cc1cc(NS(=O)(=O)c2ccc(NS(=O)(=O)c3ccc(CC(C)C)cc3)cc2)nc(C)n1,?,-4.8%[11.4 µM],49.4%,-6.3%,?
CC(C)[C@H](NS(=O)(=O)c1cccc(C(F)(F)F)c1)C(=O)OCC(=O)NC(=O)NCc1ccco1,.,-8.9%,-21.8%,?,.
CCc1ccc(NC(=O)CC2C(=O)OCCN2CC)cc1 (stereo unspecified),1.78µM*,.,27.0%,-16.0%,-11.8%
C=CCn1c(-c2cccc3ccccc23)n[nH]c1=S,?,.,18.0%,18.9%,-33.0%
O=C(Nc1ccccc1Br)c1c(F)cccc1Cl,2.3%,5.0%,22.8%,-11.3%,.
CCCCOC(=O)C1[C@H]2C(=O)N(Cc3cccs3)C[C@]23C=C[C@H]1O3 (stereo partly specified),-37.0%[59 µM],-5.0%,35.1%,-16.0%,79.4µM*
CCN(Cc1ccccc1)C(=O)Cn1c(=O)n(-c2cccc(C)c2)c(=O)c2c1c1cc(C)ccc1n2C,-1.7%[59 µM],.,38.1%,10.7%,-1.3%
Cc1ccccc1CN1C(=O)CS/C1=N/N=C/c1ccco1,39.8µM*,.,-0.1%,-21.6%,?
CCn1cc2nc(SCC(=O)Nc3cc(OC)cc(OC)c3)n(Cc3ccc(Cl)cc3)c(=O)c2n1,-4.0%[59 µM],.,43.4%,-14.0%,-0.6%
CC(=O)c1ccc(NC(=S)NC(=O)/C=C/c2ccco2)cc1,44.7µM*,?,-0.7%,?,?
O=C(NCc1ccccc1)/C(=C/c1ccccc1)NC(=O)c1ccco1,25.4%[59 µM],.,7.9%,-4.9%,5.4%
CCCc1cc(=O)[nH]c(SCC(=O)c2ccc(S(=O)(=O)N3CCCC3)cc2)n1,50.1µM*,-7.3%,-5.7%,-19.3%,6.3%
O=C(Nc1ccc(-c2csnn2)cc1)C1CC1,26.3%,-7.2%,37.7%,5.3%,-12.9%
SMILES,G9a inh,L3MBTL1 block,HP1b chromo inh,JMJD2A Tudor,BAZ2B block
Cc1ccc(C(=O)Nc2ccc(N3CCCC3)cc2)c(C)c1,.,-19.5%,?,50.1µM*,?
COc1ccccc1N(CC(=O)Nc1ccc2c(c1)OCO2)S(=O)(=O)c1ccc(C)cc1,-45.7%[59 µM],.,2.7%,-26.0%,?
COc1ccc(C(=O)CCN2CCC(C)CC2)cc1,15.8µM*,.,48.0%,1.7%,-2.1%
C=CCOc1ccc(CNn2c(C)n[nH]c2=S)cc1OC,.,-11.8%,48.7%,20µM*,-0.3%
Cc1n(CC(O)COCc2ccccc2)c2ccccc2[n+]1C (stereo unspecified),16.9%[59 µM],4.6%,23.5%,-8.2%,56.2µM*
CC(=O)Nc1ccc(C(=O)CN2C(=O)CSC2=O)cc1,24.4%,1.7%,10.5%,-8.2%,7.8%
CCn1c(-c2cccc(Br)c2)n[nH]c1=S,?,-0.6%,0.3%,7.94µM*,16.1%
N#Cc1ccsc1NC(=O)C1CCN(C(=O)c2ccc(Cl)cc2)CC1,50.1µM*,4.5%,20.2%,-17.2%,-33.6%
CC(=O)Nc1ccc2c(CSc3nnc(-c4cccnc4)n3-c3ccc(C)cc3C)cc(=O)oc2c1,8.91µM*,-9.8%,20.0%,-24.5%,?
COc1cc(OC)c(NS(=O)(=O)c2cc3c(cc2C)NC(=O)CO3)cc1Cl,-1.2%[59 µM],.,48.0%,-7.9%,-2.0%
N#Cc1c(-n2cccc2/C=N/O)sc2c1CCCC2,?,-26.5%,?,44.7µM*,44.7µM*
CCOC(=O)c1ccc(N2CCN(c3cc(C)ccc3C)CC2)c(NC(=O)Nc2ccc(Cl)cc2)c1,5.3%[59 µM],.,12.0%,-16.8%,-11.3%
CCOC(=O)c1ccc(NC(=O)CCc2nc3cccnc3n2Cc2cccs2)cc1,2.0%[59 µM],.,5.4%,-24.5%,-15.2%
O=C(Nc1ccccc1N1CCCC1)C1CCN(C(=O)c2ccc(F)cc2)CC1,50.1µM*,2.7%,2.6%,-19.2%,7.1%
CC(=O)c1cccc(NC(=S)NNC(=O)c2ccc(C)c([N+](=O)[O-])c2)c1,20µM*,3.7%,-13.8%,?,-5.6%
CN1C(=O)c2oc3ccccc3c(=O)c2C1c1ccccn1 (stereo unspecified),28.2µM*,6.4%,38.0%,31.6µM*,?
Cc1csc(NC(=O)CSc2nc(C)cs2)n1,-20.7%[12.7 µM],-1.4%,22.3%,10.4%,1.2%
CCOC(=O)N1CCN(S(=O)(=O)CCNC(=O)c2cccc(OC)c2)CC1,50.1µM*,0.3%,22.3%,0.0%,-1.3%
